SMILES strings stand for the structures. This is part of a sample that, as a whole, favours compounds with a hit. Of some 83,000 tested, about 20% had one in any assay.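 Results are percent growth after 48 hours of single-concentration exposure. 100 means growth as in untreated cells, lower positive values show inhibition; negative values down to -100 show cell death.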 A number with no mark means an inactive call. Activity calls are given as the source filed them. The calls were made as follows: active = growth percent below 10; inactive = the rest.

This test concerns HL-60(TB) leukemia. Kind of test: NCI-60 one-dose screen, 48 h (100 = growth as untreated, 0 = no growth, -100 = all killed). Conditions: 10 µM unless noted.
On to `CC1(COc2ccc3c(c2)ncn3-c2ccc3cccc(N4CCC(N)CC4)c3n2)COC1`, for which the growth was -46.9% (active).

For `CC(C)CCNCC(C)(C)O`, the growth was 99.3%.

On to `COc1cc(C(=O)/C=C/c2c(-c3ccc(F)cc3)nc3sccn23)cc(OC)c1OC`, for which the growth is 32%.

For `COc1cc(NCc2ccccc2O)c2ncccc2c1`, the growth is 51%.

Regarding `CCN(CC)CCCCNc1c2ccc(Cl)cc2nc2ccc(OC)cc12`, the growth is -34.8% (active).

In the case of `CC/C(=C(/c1ccc(Cl)cc1)c1ccc(OCCN2CCOCC2)cc1)c1ccccc1`, the growth is 104%.

As to `COc1cc2oc(-c3cccc(NC(=O)c4ccc5c(c4)OCO5)c3)cc(=O)c2c(OC)c1OC`, the growth was 34.6%.

In the case of `CCCOCc1cn[nH]n1`, the growth was 105%.

Turning to `O=S(=O)(Cc1ccc(Cl)cc1Cl)c1ccc(Cl)cc1`, the growth is 10.5%.

In the case of `O=C(COc1ccc(-c2nc3cc(Cl)c(Cl)cc3[nH]2)cc1)N=Nc1c(O)[nH]c2ccc(Cl)cc12`, the growth was 55.5%.

In the case of `COc1cc2c(cc1C)NC(=O)/C2=C\c1c[nH]c2ccccc12`, the growth is 47.5%.

Take `C1=NCCc2ccccc21`: the growth is 116%.

`Cn1c(=O)c2c(ncn2CCC(=O)Nc2ccc(F)cc2)n(C)c1=O`: the growth was 94.1%.

`CSc1nc(-c2cc3ccccc3o2)cc(-c2ccc(Cl)cc2)c1C#N`: the growth was 126%.

Consider `Nc1nc(SCC2(CCl)COC2)c2[nH]cnc2n1`, for which the growth was 105%.

Regarding `CCOC(=O)n1cc(-c2nonc2-c2cn(C)c3ncccc23)c2cc(F)ccc21`, the growth was 92.8%.

In the case of `Clc1ccc(-c2cn(-c3ccccc3)c(-c3ccccc3)n2)cc1`, the growth was 47.5%.

(Values after PubChem BioAssay (NCI).)
